“And” between values parts separate entries of the source, which are not always exact repeats. Equal values may be shown once. Compounds without any hit were thinned out: in the full panel of roughly 83,000, 20% have a hit.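 Interpretation: 100, growth as untreated; towards 0, rising growth inhibition; 0, no net growth; 0 to -100, cell death. Compounds scoring below 10 were considered active.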 The source made the active and inactive calls.

The test system of this experiment is MDA-MB-468 breast. The experiment can be described thus: NCI-60 one-dose screen, 48 h (100 = growth as untreated, 0 = no growth, -100 = all killed). The note with it: 10 µM unless noted.
With `Cc1ccc(-c2nn(-c3ccccc3)cc2C=C2C(=O)ON=C2C(C)C)cc1`, the growth is 94% (inactive).

As to `C[C@@H]1[C@H]2[C@H](C=C3[C@@H]4CC[C@H]5Cc6nc7c(nc6C[C@]5(C)[C@H]4C[C@@H](O)[C@@]32C)C[C@@H]2CC[C@H]3C4=C[C@@H]5O[C@@]6(CC[C@](C)(CO)O6)[C@@H](C)[C@@]5(O)[C@@]4(C)[C@H](O)C[C@@H]3[C@@]2(C)C7)O[C@]12CCC(C)(C)O2`, the growth was 11.8% (inactive). For `O=C(NCc1ncc[nH]1)c1ccc(-c2nc3ccc4[nH]ncc4c3c3c2CCCC3)cc1`, the growth is -47.1% (active). The figure for `Cc1cc(Nc2ccc(C(=O)N3CCCC3)cc2)nc(NCCCNc2ccnc3cc(Cl)ccc23)n1` is 40% (inactive); for `COc1ccc(/C=N\NC(=O)c2ccc3nc(-c4ccc(Cl)cc4)[nH]c3c2)cc1` it is 24.2% (inactive). In the case of `CN(C)c1ccc(C(=N)c2ccc(N(C)C)cc2)cc1` it was -45.5% (active) and -18.9% (active); in that of `O=C1CCN(Cc2ccccc2)C(=S)N1`, 110% (inactive); in that of `CCNC(=O)N1CCc2cc(OC)c(OCCc3ccc(OC)c(N)c3)cc2C1c1ccc(C)cc1C` (stereo not given), -0.144% (active). Consider `CCn1cc(C(=O)O)c(=O)c2cc(F)c(N3CCN(S(=O)(=O)c4c(C)cc(C)cc4C)CC3)cc21`, for which the growth was 80.3% (inactive). As to `CN1CCN(Cc2ccc(NC(=O)c3cncc(C#Cc4cnc5ccc(N6CCN(C)CC6)nn45)c3)cc2C(F)(F)F)CC1`, the growth is -75.2% (active). As to `CCN(CC)c1ccc(/C=C/c2cc(C)c3ccccc3n2)cc1`, the growth was 1.02% (active). The figure for `CC(C)Nc1ccc(Nc2ccc(NC(C)C)cc2)cc1` is -7.07% (active); for `N#CC1=C(N)Oc2c(sc3c(Br)cccc23)C1c1ccc(Br)cc1` (stereo not given) it is 12.1% (inactive). Turning to `CNc1ccc(CSc2ccc(Cl)cc2)cc1`, the growth was 78.5% (inactive). With `Cc1cc(N2CCOCC2)nc(N(CCNc2ccnc3cc(Cl)ccc23)Cc2cccs2)n1`, the growth was -15.2% (active). Turning to `CCN1CCN(c2cc(C)nc(NCc3cc(Nc4ccnc5cc(Cl)ccc45)ccc3F)n2)CC1`, the growth was 47.4% (inactive). Regarding `C=C1C(=O)O[C@@H]2[C@@H]3O[C@@](C)(CC/C=C(\C)CCC[C@@H]2C)[C@H](O)C[C@@H]13`, the growth is -24.9% (active). The figure for `CC1(O)CCCCCC1` is 100% (inactive). In the case of `COc1cc(C)c(Cc2cnc(N)nc2N)cc1OC` it was 116% (inactive); in that of `CCOCCOCCOCCOCCOCCOCCOCCOCCOCCO` (tested in a mixture with another compound), -13.5% (active); in that of `CC(C)C1CCC(C)C(O)C1` (stereo not given), 98.5% (inactive).

In the case of `Cc1nc(N)nc(SCc2ccccc2)c1Br`, the growth was 69% (inactive). The figure for `Cc1cc(C)on1` is 98.5% (inactive). In the case of `NS(=O)(=O)c1ccc(Nc2nc(Nc3ccccc3)nc(N3N=C(c4ccc(Cl)cc4)CC3c3ccc(Cl)cc3)n2)cc1` (stereo not given) it was 26.4% (inactive); in that of `CN1CCN(Cc2ccc(NC(=O)c3cncc(C#Cc4cnc(N)c5ncccc45)c3)cc2C(F)(F)F)CC1`, -43.8% (active); in that of `CC(=O)O[C@]1(C(C)=O)CC[C@H]2[C@@H]3C=C(Cl)C4=CC(=O)CC[C@]4(C)[C@H]3CC[C@@]21C`, 105% (inactive). In the case of `CC(C)NC(=O)N1C(=O)CCC1NNC(=O)c1ccc([N+](=O)[O-])cc1` (stereo not given) it was 114% (inactive); in that of `COc1cccc(/C=N/NC(=O)c2cnn3c2NC(c2ccccc2)C3)c1Oc1ccccc1` (stereo not given), 47.3% (inactive); in that of `CC(C)(C)OC(=O)N1C(=O)c2c(c3c4ccccc4[nH]c3c3ccc4ccccc4c23)C1=O`, 75.6% (inactive).

Consider `O=C(Nc1ccc(Cl)cc1F)c1cc(Br)ccc1O`, for which the growth is 0.453% (active).

With `CS(=O)c1nccc(-c2c(-c3ccc(F)c(OCCc4ccc(F)cc4)c3)nc3sccn23)n1` (stereo not given), the growth was -64.3% (active). With `COc1cccc2c1O/C(=C\c1ncc([N+](=O)[O-])n1C)C2=O`, the growth is 19% (inactive). Take `O=C1OC(c2ccc(-c3ccccc3)cc2)=C/C1=C/c1c(Cl)cccc1Cl`: the growth was 90.8% (inactive).

For the compound `COc1cc2c(cc1-c1c(C)noc1C)ncc1nc(C3CCCC3)n([C@H](C)COC(F)F)c12`, the growth is 32.7% (inactive). In the case of `Nc1ccccc1NC(=O)c1ccc(CN2CCC/C(=C\c3cccc(Cl)c3)C2=O)cc1` it was -10.1% (active).

Turning to `CCN(CC)CCCOC(=O)Nc1ccccc1Cl`, the growth was 107% (inactive). On to `C=C(CN1CC=CCC1)[C@@H]1CC[C@]2(COC(C)=O)CC[C@]3(C)[C@H](CC[C@@H]4[C@@]5(C)CC[C@H](O)C(C)(C)[C@@H]5CC[C@]43C)[C@@H]12`, for which the growth is 95% (inactive). Turning to `CCCCOC(=O)c1ccc(C(C)C)cc1`, the growth was 100% (inactive). In the case of `O=c1ccc2c(ccc3ncccc32)o1` it was 107% (inactive); in that of `Cc1ccc2c(c1)ncn2-c1ncnc2c1CC(C)c1ccccc1N2C` (stereo not given), 38% (inactive).
